Shown are actives, neighbours in structure and some others; about 4.1% of the full set was active somewhere.
GDH-TPI inh: counter-screen for M. tuberculosis FBA inhibitors: GDH-TPI coupled enzymes; GDH-TPI coupled enzyme counterscreen, NADH absorbance; inhibition, % at 4.8 µM; hit rate 1.2% among 360,000; in the data active = inhibition above about 30%;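 note: 0% = DMSO wells and 100% = wells lacking the enzyme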
BH1578 lux ind: induces V. cholerae light production without autoinducers. V. cholerae BH1578 lux reporter, luminescence, 6 h. AID 588436. activation, % at 18.7 µM. hit rate 0.16% among 350,000; in the data active = activation mostly above about 9.7%, no sharp cut-off
Rv3671c protease: inhibits the M. tuberculosis serine protease Rv3671c | inhibition, % at 5.96 µM | P9WHR9 | hit rate 0.048% among 320,000; in the data active = inhibition above about 38%;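 note: extracellular domain of Rv3671c used as enzyme; 0% = enzyme with DMSO and 100% = no enzyme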
RecA intein inh: inhibitors of M. tuberculosis RecA intein splicing; hit rate 0.75% among 290,000; P9WHJ3; inhibition, % (concentration not given with the values); AID 2221; cell-free RecA intein splicing, fluorescence; in the data active = inhibition above about 30%;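 note: 0% = vehicle wells and 100% = reference inhibitor control wells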
Mtb FBA inh: inhibits M. tuberculosis FBA enzyme; P9WQA3; purified M. tuberculosis FBA, fluorescence read-out; inhibition, % at 1 µM; hit rate 2.3% among 360,000; AID 588726; in the data active = inhibition above about 27%;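 note: 0% = vehicle and 100% = reference inhibitor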
Target sequence (P9WQA3 whole entry, looked up): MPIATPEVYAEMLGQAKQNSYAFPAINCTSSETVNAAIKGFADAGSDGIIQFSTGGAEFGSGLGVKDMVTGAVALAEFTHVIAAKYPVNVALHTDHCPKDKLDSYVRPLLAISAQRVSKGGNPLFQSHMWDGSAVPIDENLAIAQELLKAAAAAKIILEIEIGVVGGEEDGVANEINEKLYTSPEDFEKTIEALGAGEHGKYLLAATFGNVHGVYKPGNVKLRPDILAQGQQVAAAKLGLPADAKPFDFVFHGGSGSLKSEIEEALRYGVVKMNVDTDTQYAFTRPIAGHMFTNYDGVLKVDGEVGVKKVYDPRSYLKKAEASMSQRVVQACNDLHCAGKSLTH
Mtb UGM inh: inhibitors of M. tuberculosis UDP-galactopyranose mutase; P9WIQ1; purified UGM, fluorescence polarization probe displacement; inhibition, % at 10 µM; hit rate 0.06% among 320,000; in the data active = inhibition above about 10%, passing the limit was not always enough
Active calls of the source: *.

What do the screens show for `COc1ccccc1Cc1c(-c2ccc(Cl)cc2)nc2ccc(Br)cn12`?
Mtb FBA inh: 2.4

What do the screens show for `COc1ccc(-c2cc3nc(CCl)[nH]c(=O)c3s2)cc1`?
GDH-TPI inh: 19.2; BH1578 lux ind: -0.2; Rv3671c protease: -16.7; RecA intein inh: 9.7; Mtb FBA inh: 160.4*; Mtb UGM inh: 5.0

Results for O=C(O)COc1ccc(/C=N/NC(=O)/C(=C/C=C/c2ccccc2)NC(=O)c2ccccc2)cc1 ?
GDH-TPI inh: 54.7*; BH1578 lux ind: -1.9; Rv3671c protease: -0.6; RecA intein inh: 6.8; Mtb FBA inh: 3.1; Mtb UGM inh: 2.1

What do the screens show for `Cc1ccc(NC(=O)C2CC(=O)N/C(=N/N=C/c3ccco3)S2)cc1` (centres undefined)?
GDH-TPI inh: 44.1*; BH1578 lux ind: -0.3; Rv3671c protease: -8.2; RecA intein inh: -3.5; Mtb FBA inh: -3.4; Mtb UGM inh: 0.1

How did Cc1cc(NC(=O)C(C)Sc2nc(-c3cccs3)nc3ccccc23)no1 (centres undefined) do in these assays?
GDH-TPI inh: 13.5; BH1578 lux ind: -0.9; Mtb FBA inh: 3.4

What do the screens show for `Cc1nnsc1C(=O)N/N=C/c1ccc(OC(F)(F)F)cc1`?
GDH-TPI inh: 12.2; BH1578 lux ind: 0.8; Rv3671c protease: -0.1; RecA intein inh: 3.4; Mtb FBA inh: 0.8; Mtb UGM inh: 0.2

Results for COc1cc2cc(CCOC(=O)c3ccc(F)cc3)oc(=O)c2cc1OC ?
GDH-TPI inh: 7.4; BH1578 lux ind: -0.6; Rv3671c protease: -7.6; Mtb FBA inh: 1.5; Mtb UGM inh: 1.8

How did Cc1ccc(N2C(=O)C3CCCN3C2=S)cc1Cl (centres undefined) do in these assays?
GDH-TPI inh: -3.3; BH1578 lux ind: 0.6; Rv3671c protease: -6.2; RecA intein inh: -0.7; Mtb FBA inh: 151.9*; Mtb UGM inh: 1.6

What do the screens show for `Cc1cccc(Oc2nc3ccccn3c(=O)c2/C=C(\C#N)C(=O)NC2CCS(=O)(=O)C2)c1` (centres undefined)?
GDH-TPI inh: 3.3; BH1578 lux ind: 0.3; Rv3671c protease: -7.1; RecA intein inh: -33.0; Mtb FBA inh: 17.9; Mtb UGM inh: 1.9

How did O=C(Oc1ccc(C(=S)N2CCOCC2)cc1)c1ccc([N+](=O)[O-])cc1[N+](=O)[O-] do in these assays?
GDH-TPI inh: 8.9; BH1578 lux ind: inactive; Rv3671c protease: -6.8; RecA intein inh: 45.8*; Mtb FBA inh: 0.0; Mtb UGM inh: -1.4

How did OC(c1ccc(F)cc1)c1nc(-c2ccoc2)cs1 (centres undefined) do in these assays?
GDH-TPI inh: 16.8; BH1578 lux ind: -0.3; Mtb FBA inh: 4.1

What do the screens show for `CC1(C)CC(NC(=O)c2coc(=O)c(Br)c2)CC(C)(C)N1`?
GDH-TPI inh: 26.4; Rv3671c protease: 3.2; RecA intein inh: -0.5; Mtb FBA inh: 60.4*; Mtb UGM inh: 0.0

Results for Cc1ccc(N=Nc2c(N)nn(-c3ccccc3)c2N)cc1 ?
GDH-TPI inh: 24.5; BH1578 lux ind: -0.3; Rv3671c protease: 5.4; RecA intein inh: 2.6; Mtb FBA inh: -2.8; Mtb UGM inh: 0.3

How did O=C1CCCN1CCCNc1ncccc1[N+](=O)[O-] do in these assays?
GDH-TPI inh: 6.5; BH1578 lux ind: -0.3; Rv3671c protease: -1.5; Mtb FBA inh: -5.5; Mtb UGM inh: 2.4

Results for COc1ccc(N2C(=O)c3ccccc3NC2c2ccc(OC)c(Cn3nnc4ccccc43)c2)cc1 (centres undefined) ?
GDH-TPI inh: 1.9; BH1578 lux ind: -0.1; Rv3671c protease: -0.3; RecA intein inh: -2.9; Mtb FBA inh: 13.3; Mtb UGM inh: -6.9

What do the screens show for `COc1ccc(/C=C(\NC(=O)c2ccco2)C(=O)Nc2ccc(C(C)=O)cc2)cc1`?
GDH-TPI inh: 33.2*; BH1578 lux ind: inactive; RecA intein inh: 0.2; Mtb FBA inh: -2.1; Mtb UGM inh: -2.0

Results for CCCc1cc(=O)oc2c(C)c3occ(C)c3cc12 ?
GDH-TPI inh: 15.2; BH1578 lux ind: 23.2*; Rv3671c protease: -8.7; RecA intein inh: 0.4; Mtb FBA inh: 5.1; Mtb UGM inh: 0.0

How did CNC(=O)N(O)C1N(/N=C/c2ccccc2O)C(=S)SC1(C)C (centres undefined) do in these assays?
GDH-TPI inh: 36.1*; BH1578 lux ind: -0.7; Rv3671c protease: 6.2; RecA intein inh: -8.7; Mtb FBA inh: 0.0; Mtb UGM inh: 2.2

Source: PubChem BioAssay
